# M1 ag parental = M1 agonist counterscreen hit in parental CHO-K1 cells; Fluo-8 calcium fluorescence; scaled to maximal ATP response, vehicle zero; activation, % at 3 µM; actives 0.48% (n = 360,000); AID 602248; in the data active = activation above about 15%;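 note: untransfected CHO-K1 host cells lacking M1 receptor as counterscreen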
# CHO-K1 Ca antag = counter-screen for M1 antagonists: effect in parental CHO-K1 cells | ATP-induced calcium, Fluo-8 fluorescence | inhibition, % at 3 µM | actives 0.6% (n = 360,000) | AID 602250;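 active = inhibition above a per-plate cutoff, the plate's mean sample inhibition plus 3 SD, cut at about 24% in these data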;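 note: 0% = DMSO plus EC80 ATP and 100% = DMSO alone without ATP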
# CHRM1 agonist = agonists of human M1 muscarinic receptor; P11229; CHO-K1 hM1, Fluo-8 calcium fluorescence, agonist mode; 0% DMSO, 100% acetylcholine EC100; activation, % at 3 µM; actives 0.33% (n = 360,000); AID 588814;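 active = activation above the run's mean compound activation plus 3 SD, cut at about 16% in these data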;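 note: peak over basal fluorescence ratio within a 140 s kinetic read after compound addition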
# Target sequence (P11229 whole entry, looked up): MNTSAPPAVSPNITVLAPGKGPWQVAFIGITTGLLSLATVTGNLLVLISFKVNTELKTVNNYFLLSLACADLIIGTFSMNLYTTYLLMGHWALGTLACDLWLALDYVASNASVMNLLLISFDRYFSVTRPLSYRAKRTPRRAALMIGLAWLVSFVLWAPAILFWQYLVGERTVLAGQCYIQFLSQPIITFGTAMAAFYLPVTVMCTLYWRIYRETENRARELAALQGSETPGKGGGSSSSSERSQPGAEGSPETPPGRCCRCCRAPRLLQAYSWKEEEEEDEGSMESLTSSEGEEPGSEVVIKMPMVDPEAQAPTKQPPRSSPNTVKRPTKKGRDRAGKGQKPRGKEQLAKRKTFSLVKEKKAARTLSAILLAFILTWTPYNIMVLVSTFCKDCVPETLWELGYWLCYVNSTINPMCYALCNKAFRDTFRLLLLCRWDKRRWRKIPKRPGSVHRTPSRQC
# CHRM1 PAM = human CHRM1 positive allosteric modulation; P11229; CHO-K1 hM1, Fluo-8 calcium fluorescence, ACh EC20; 0% = ACh EC20, 100% = maximal ACh; activation, % at 3 µM; actives 0.088% (n = 360,000); AID 588819; in the data active = activation above about 19%, passing the limit was not always enough
# M1 PAM parental = counter-screen for M1 PAMs: effect in parental CHO-K1 cells; ATP EC20, Fluo-8 calcium fluorescence; 0% at ATP EC20, 100% at ATP max; AID 602247; activation, % at 3 µM; actives 0.02% (n = 360,000);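 active = activation above the run cutoff, the mean activation of all test compounds plus 3 SD, cut at about 40% in these data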;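 note: peak over basal fluorescence ratio in a 140 s read after ATP addition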
# M1 antag = human CHRM1 antagonism; P11229; AID 588852; actives 1.3% (n = 360,000); CHO-K1 hM1, Fluo-8 calcium fluorescence, ACh EC80 antagonist; inhibition, % at 3 µM;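 active = percent inhibition above its own plate's cutoff, namely the mean of that plate's compound wells plus 3 SD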;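 note: peak over basal fluorescence ratio during 140 s after agonist addition; 0% = ACh EC80 plus DMSO and 100% = DMSO alone without agonist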
# * hit, by the source's call; nt = not tested or not shown. Only some compounds are listed: those with a hit (about 2.3% of all), similar ones and a draw of the others.
SMILES,M1 ag parental,CHO-K1 Ca antag,CHRM1 agonist,CHRM1 PAM,M1 PAM parental,M1 antag
CC(C)CNC(=O)C1c2ccccc2Oc2ccccc21,0,-13,-5,6,16,-4
C=Cc1ccc(Cn2c(C)c(C(=O)NCc3ccccc3C(F)(F)F)sc2=O)cc1,1,-21,-4,3,33,-19
CCOC(=O)CSc1ccc2nnc(-c3ccccc3)n2n1,1,26*,-3,4,-11,-4
Cc1ccc2c(c1)C(=O)C(=O)N2Cc1ccc(Br)cc1,0,1,21*,9,-8,0
c1ccc(-c2nc(N3CCCCC3)nc3ccccc23)cc1,0,-3,-5,-2,15,6
COc1ccc(N2CCN(C(=O)c3ccc(COc4ccc([N+](=O)[O-])cc4)o3)CC2)cc1,14,-2,0,-15,-9,30*
CCC(C)NC(=S)NNC(=O)c1ccncc1 (stereo not drawn),-1,27*,1,20,-14,-10
OC(Cc1cccc(Br)c1)c1ncc(-c2cccc(C(F)(F)F)c2)[nH]1 (stereo not drawn),4,19,1,2,-7,-3
c1ccc(Sc2ccccc2CN2CCCC2)cc1,1,2,-9,-24,4,79*
CC(C)Cc1nc(NCCN2CCOCC2)c(C#N)c2c1COC(C)(C)C2,0,-4,-6,-1,0,-3
CCOC(=S)SCC(=O)Nc1nc(-c2ccccc2)cs1,5,-8,-6,6,19,-8
CC(C)(C)N(Cc1ccccc1)C(=O)c1ccc(Cl)cc1[N+](=O)[O-],2,16,-10,-29,-13,39*
O=C(CNS(=O)(=O)c1c(Cl)cccc1Cl)OCC(=O)N1CCN(c2ccccc2)CC1,1,26*,-7,-6,-12,13
O=C(NNC(=S)NC(=O)C12CC3CC(CC(C3)C1)C2)c1ccncc1,46*,2,58*,-23,-5,15
COC(=O)[C@@H](NCc1ccc(B(O)O)cc1)C(C)C,0,-2,0,8,9,-14
CC(C)CNC(=O)C1(C)CCCCCN1Cc1ccccc1-c1ccccc1 (stereo not drawn),0,-16,-9,-23,-11,18
COc1cc([N+](=O)[O-])ccc1NC(=O)NCC1CCN(Cc2ccc(Cl)cc2)CC1,17*,-14,-7,-13,19,13
COc1cc(OC)c(-c2c3cc(O)c(=O)cc-3oc3cc(O)c(O)cc23)cc1OC,258*,68*,385*,-28,-16,74*
CC(C)C(=O)Nc1ccc(Br)cc1Cl,-2,56*,-11,1,-13,-3
O=C(O)c1cc(NC(=O)c2ccc3c(c2)C(=O)N(Cc2cccnc2)C3=O)cc(C(=O)O)c1,1,-12,-1,12,9,-16
COCCNC(=O)C1(C)CCCN(CCOc2ccc(Cl)cc2)C1 (stereo not drawn),1,-9,-9,-4,9,-4
CCCOc1ccc(C(=O)NNC(=S)NC(=O)c2cc(-c3ccc(Cl)cc3)nc3ccccc23)cc1,0,13,-2,4,3,4
CN1CCc2nc3ccc(Cl)cc3c(-c3ccccc3Cl)c2C1,0,11,-12,-26,-6,93*
c1ccc(-c2ccc(CN3CCN(c4ncccn4)CC3)cc2)cc1,0,25*,-6,-15,-8,15
COc1ccc(OCC(=O)Nc2ccc3c(c2)nc(CCN2CCN(c4ccccn4)CC2)n3C)cc1,5,4,-3,-29,2,64*
SMILES,M1 ag parental,CHO-K1 Ca antag,CHRM1 agonist,CHRM1 PAM,M1 PAM parental,M1 antag
Cc1noc(C)c1S(=O)(=O)Nc1ccc(C(=O)N2CCN(c3cccc(Cl)c3)CC2)cc1,17*,1,3,-16,-10,17
COc1ccc(OC)c(-c2nnc3n2N=C(c2ccc(OC(F)F)c(OCC4CC4)c2)CS3)c1,0,-14,-10,-30,2,40*
O=S(=O)(c1cccc(Br)c1)N1CCN(c2ncnc3scc(-c4ccccc4)c23)CC1,0,-7,-3,-1,4,-2
O=S(=O)(NC1=NCCCCC1)c1ccc(F)cc1,1,-4,-3,7,7,-1
N#CC1c2ccccc2-c2ccccc2N1C(=O)c1ccccc1 (stereo not drawn),1,-11,-7,0,29,-1
CCOC(=O)[C@]12CCCC=C1N(Cc1ccc(Cl)cc1Cl)C(=O)[C@H](CC(=O)N1CCN(C(=O)C3CC3)CC1)C2,1,-22,nt,nt,10,nt
OCCC1CN(Cc2c(F)cccc2Cl)CCN1C1CCCC1 (stereo not drawn),2,12,-8,-25,4,57*
O=C(c1ccc(OC2CCN(C/C=C/c3ccc(F)cc3)CC2)cc1)N1CCCC1,3,-6,-4,-21,12,55*
CC[n+]1c(/C=C/N(C)c2ccccc2)n(-c2ccccc2)c2ccc(-c3nc4ccccc4s3)cc21,6,34*,-6,-30,-2,98*
CCCS(=O)(=O)NC(=O)C1(C)CCCN(C(=O)c2ccc(F)cc2Cl)C1 (stereo not drawn),0,-3,-1,10,16,-7
COc1ccc(CCNS(=O)(=O)c2ccc3c(c2)oc(=O)n3C)cc1OC,0,10,2,17,9,-18
Cc1cc(F)cc(-c2cc(C(=O)NCc3ccccn3)[nH]n2)c1,0,-11,-2,5,13,-15
C=CCCC(=O)N1C[C@H]2CON(C)[C@H]2C[C@H]1c1ccc(-n2ccnc2)cc1,0,1,-7,13,7,-11
CCOC(=O)C1CCCN(C(=O)Nc2ccccc2)C1 (stereo not drawn),0,-11,54*,-23,-3,11
COc1ccc(-n2cnc3c(N)nc(N)nc32)cc1,0,-9,-3,10,11,-21
C[C@@H]1CN([C@@H](C)CO)C(=O)c2cc(Br)cnc2O[C@H]1CN(C)Cc1cccc(C(=O)O)c1,0,0,-1,3,4,-5
c1ccc(CNc2nc(NCc3cccs3)nc3ccsc23)cc1,16*,14,14,-21,11,25
CCOC(=O)C1(CCCc2ccccc2)CCN(C(=O)c2n[nH]c(CC)c2C)CC1,8,-9,1,-6,16,10

# Screening results from PubChem BioAssay.
